Bioassay records deposited in PubChem BioAssay by National Center for Advancing Translational Sciences (NCATS).
Hits are enriched below; roughly 8.8% of the tested compounds scored in any of these assays.
LMNA splice mod = modulators of lamin A splicing | HeLa LMNA splicing GFP/RFP minigene ratio, 48 h | Potency, µM (doses to about 46.1 µM), usual class: inhibitors | 0.01% of 200,000 active; active means well fitted inhibition curve with a large enough effect in the signal ratio, with a control signal flat, not every such curve was filed as active; inconclusive means small, poorly fitted or top-dose-only effect, or effect the other way, or a change in a side signal; the % refers to the signal ratio
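S3 HeLa cells stably expressing lamin A-EGFP splicing minigene plus DsRed2, 600 cells/well, 48 h compound exposure at 37C. Laser-scanning cytometry; analysed as GFP (500-530 nm)/RFP (575-640 nm) total intensity ratio; 0.5% DMSO vehicle.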
HttQ103 aggreg = reduces HttQ103-GFP aggregates in PC12 cells; PC12 HttQ103-GFP aggregates, Acumen cytometry, 40 h; Potency, µM (doses to about 46.1 µM), most hits filed as inhibitors; 1.1% of 220,000 active; AID 1688; active means well fitted curve in the direction sought with a large enough effect; inconclusive means small, poorly fitted or top-dose-only effect, or another doubt; inactive means no such curve, though single readings can be large; an effect the other way counts as inactive or inconclusive; further: nearly all actives have a fitted effect of over 60% in size
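Aggregates are detected as GFP objects 1–25 µm with signal 6 STDEV over background in lysates of induced PC12 cells. These carry Huntingtin exon 1 with 103 glutamines fused to GFP under an ecdysone promoter; compounds titrated.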
HTT cytoprotect = protects HTT-Q103 PC12 cells, measured by ATP; PC12 HTT-Q103 induced, cytoprotection, ATP luminescence, 40 h; 0.14% of 230,000 active; Potency, µM (titrated, usually from 56.4 µM), hits mostly activators; AID 1471; active means well fitted curve in the direction sought with a large enough effect; inconclusive means small, poorly fitted or top-dose-only effect, or another doubt; inactive means no such curve, though single readings can be large; an effect the other way counts as inactive or inconclusive; further: nearly all actives have a fitted effect of over 45% in size
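PC12 cells stably carrying ecdysone-inducible Htt exon 1 (Q103)–GFP were induced with 100 nM tebufenozide (final) alongside library compounds in a dose series. Cytoprotection was scored as retained ATP by ATPlite luminescence.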
ALDH1A1 block = ALDH1A1 (human) enzyme inhibition. P00352. Purified ALDH1A1, NADH fluorescence, propionaldehyde substrate. Potency, µM (highest dose often 75.3 µM), hits mostly inhibitors. 7.3% of 220,000 active
Target sequence (P00352 whole entry, looked up): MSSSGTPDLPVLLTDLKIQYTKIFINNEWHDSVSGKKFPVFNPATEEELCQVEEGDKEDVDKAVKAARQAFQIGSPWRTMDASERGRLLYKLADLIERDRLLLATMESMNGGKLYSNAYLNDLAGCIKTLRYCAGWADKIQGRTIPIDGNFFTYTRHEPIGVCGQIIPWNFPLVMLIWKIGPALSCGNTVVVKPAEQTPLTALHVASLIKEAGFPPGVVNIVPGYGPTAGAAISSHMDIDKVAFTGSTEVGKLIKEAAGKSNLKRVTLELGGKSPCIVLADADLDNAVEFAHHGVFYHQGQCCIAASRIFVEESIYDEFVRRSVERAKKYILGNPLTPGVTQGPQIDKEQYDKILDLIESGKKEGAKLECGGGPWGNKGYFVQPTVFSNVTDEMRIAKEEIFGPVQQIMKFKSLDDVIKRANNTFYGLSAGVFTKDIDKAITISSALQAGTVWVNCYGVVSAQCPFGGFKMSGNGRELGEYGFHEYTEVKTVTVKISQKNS
HPGD block = blocks human HPGD enzyme activity; P15428; purified HPGD, NADH fluorescence kinetic, PGE2 substrate; Potency, µM, most hits filed as inhibitors; 4.3% of 150,000 active; AID 894
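NADH formation kinetics: reaction with 30 uM PGE2 and 1 mM NAD+ (final), 20 nM enzyme, Tris-HCl pH 8 with Tween 20, after 15 min compound preincubation at room temperature. Fluorescence change, last versus first of five reads.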
A number is an active result; 0 = inactive; ? = inconclusive; - = not tested or not shown; [ ] = dose if it differs, or a comment. Unless noted, the call rests on the fitted dose curve; in most records, active means well fitted inhibition curve with a large enough effect (not every such curve was filed as active); inconclusive means small, poorly fitted or top-dose-only effect, or another doubt; inactive means no such curve, though single readings can be large or run the other way.

SMILES	LMNA splice mod	HttQ103 aggreg	HTT cytoprotect	ALDH1A1 block	HPGD block
Cc1cc(C)cc(NC(=S)NCc2cccs2)c1	0	0	0[10 µM]	0	14µM
COc1cc(/C=C(\C#N)C(=O)N2CCOCC2)ccc1OCc1ccccc1	-	0	0	0	-
O=C(O)/C=C/C(=O)NNC(=O)c1cc(-c2ccccc2)n[nH]1	0	0	0	?	-
CCS(=O)(=O)c1ccc2oc(Nc3ccc(C(C)C)cc3)nc2c1	0	0	0[10 µM]	4µM	4µM
NC(=O)C1CCN(C(=O)Cn2c(-c3cccs3)cc3ccccc32)CC1	0	-	-	-	-
COc1ccccc1NC(=S)NC(C)=O	0	0	0	0	-
O=C(CN1C(=O)C2C3C=CC(C3)C2C1=O)OCC(=O)c1ccccc1 (stereo not given)	0	0	0[10 µM]	0	25.1µM
COc1ccc(NC(=O)Cc2cccs2)c(OC)c1	0	0	0	0	0
O=C(NNc1ccccc1[N+](=O)[O-])NC1CCCCC1	0[9.22 µM]	0	0	25µM	-
CCOc1ccc(CC(=O)NCCS(=O)(=O)N2CCN(c3ccc(OC)cc3)CC2)cc1	0	-	-	-	-
COc1ccc(C/C(C)=N/NC(=S)Nc2ccc(C)c(C)c2)cc1	0	?	0[10 µM]	24µM	-
COc1cc(NC(=S)NC(=O)c2ccc(C(C)(C)C)cc2)ccc1NC(=O)c1cccs1	?	0	0[10 µM]	12µM	0
Cc1cccc(C(=O)OCc2cc(=O)n3ccsc3n2)c1	0	-	-	-	-
CCOC(=O)C1CCC(CN(Cc2ccc(Cl)cc2)S(=O)(=O)c2cccc(Cl)c2C)CC1 (stereo not given)	0	-	-	-	-
CC(=O)N[C@@H](c1ccccc1)[C@]1(C)C[C@H]1[C@@H](C)C(=O)Nc1ccc2ccccc2c1	-	-	0	0	0
CCOc1ccc(C2C(C(=O)Nc3ccccc3)=C(C)Nc3nc(SCc4cccc(OC)c4)nn32)cc1 (stereo not given)	0	-	-	-	-
Cc1ccc(-c2noc(CCC(=O)NC3CCN(Cc4ccccc4)CC3)n2)cc1	?	?	0	0	0
Cn1cccc1Cc1nnc(SCC(=O)NCc2ccccc2Cl)n1-c1ccc(F)cc1	0	0	0	0	0
O=c1c(-c2ccccc2)nc2cnc(N3CCOCC3)nc2n1C1CC1	0	-	0	?	-
COC(=O)c1c(NC(=O)CN2CCC3(O)CCCCC3C2c2ccc(OC)cc2OC)sc(C)c1C (stereo not given)	?	0	0[1.9 µM]	2.5µM	20µM
Cc1ccc(-c2ccc(NC(=O)C3C4C=CC(C4)C3C(=O)O)cc2)o1 (stereo not given)	0	0	0	?	20µM
Nc1ccc(S(=O)(=O)O)cc1	-	-	0	32µM	0
CCc1cccc(NC(=O)CN2C(=O)COc3ccc(S(=O)(=O)N4CCC(C)CC4)cc32)c1	0	-	-	-	-
O=C1c2ccccc2C(=O)N1CCCOc1ccccc1	0	0	0	0	0
O=c1nc(-c2ccccc2)c2ccccc2[nH]1	0	0	0[10 µM]	?	?
SMILES	LMNA splice mod	HttQ103 aggreg	HTT cytoprotect	ALDH1A1 block	HPGD block
COc1ccccc1NC(=O)CN(Cc1ccco1)C(=O)c1ccc(Cl)nc1	0	0	0	15.8µM	-
CCOC(=O)c1c(C)[nH]c(-c2csc(C)n2)c1C	-	0	0	0	-
Cc1ccccc1C(=O)Nc1nc(=S)ss1	0	0	0	3.2µM	14µM
COc1ccc(CCNC(=O)c2ccc(CNS(=O)(=O)c3cccc(Cl)c3)cc2)cc1OC	?	0	0[10 µM]	3.5µM	0
O=C1Nc2ccc(Br)cc2C1=Nc1ccc(-c2nnc3n2CCCCC3)cc1	0	0	0	0	3.98µM
Cc1ccc(-n2c(=O)[nH]c3ncccc3c2=O)cc1	-	0[9.22 µM]	0[10 µM]	?	-
O=C(CNC(=O)c1ccncc1)N/N=C/c1cc(Br)ccc1O	0	?	0[10 µM]	0	0
CCN(C(=O)/C=C/c1ccc2c(c1)OCO2)c1ccccc1	0	0	0[10 µM]	0	28µM
CN(C)CCNC(=O)c1ccc(-c2nn(C)c(=O)c3ccccc23)cc1	0	0[9.22 µM]	0	0	20µM
CCOC(=O)N1CCN(c2ccccc2OC)CC1	-	0[9.22 µM]	0[10 µM]	0	-
CC(C)COc1ccc(C(=O)Nc2sc3c(c2C(=O)O)CC(C)(C)OC3)cc1	-	0[9.22 µM]	0[10 µM]	20µM	-
Clc1cccc(Nc2c3c(nc4ncnn24)CCC3)c1	0	0	0[10 µM]	?	16µM
Cc1ccccc1C(=O)Oc1ccc(Br)cc1C(=S)N1CCCC1	0	0	0	0	0
